# Measured values from the supplement of paper PMC10981050.
# “And” between values parts separate entries of the source, which are not always exact repeats. Equal values may be shown once. Where a name gives a salt, the structure may show the parent alone.
# Columns and labels:
# Assay in all cases: cell viability relative to vehicle control; higher = less cytotoxic
# Settings in all cases: 10 µM
# K562 = tested on: K562
# Outline: (§1)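 Four leukaemia lines, as CRISPR-edited mutant clones and isogenic wild-type clones, were tested against Selleck bioactive, kinase and epigenetic probe libraries after removal of identity-inconsistent compounds. Cells were exposed to a single 10 µM dose for 48 h, and CellTiter-Glo luminescence was then read. Viability was calculated relative to the on-plate vehicle control.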
# MARIMO = tested on: MARIMO
# Outline: as §1
# MOLM14 = tested on: MOLM14
# Outline: as §1
# OCI-AML2 = tested on: OCI-AML2
# Outline: as §1
Structure (SMILES),cell viability (K562; SRSF2 genotype: SRSF2 P95H/wt),cell viability (K562; SRSF2 genotype: SRSF2 wt/wt) [%],cell viability (MARIMO; SRSF2 genotype: SRSF2 P95H/wt) [%],cell viability (MARIMO; SRSF2 genotype: SRSF2 wt/wt) [%],cell viability (MOLM14; SRSF2 genotype: SRSF2 P95H/wt) [%],cell viability (MOLM14; SRSF2 genotype: SRSF2 wt/wt) [%],cell viability (OCI-AML2; SRSF2 genotype: P95H/wt) [%],cell viability (OCI-AML2; SRSF2 genotype: wt/wt) [%]
Cc1[nH]c(/C=C2\C(=O)Nc3ccc(S(=O)(=O)Cc4c(Cl)cccc4Cl)cc32)c(C)c1C(=O)N1CCC[C@@H]1CN1CCCC1,0.5% and 0.24%,81.8,76.3,87.6,42,46.8,0.12,0.09
CC[C@H](c1ccc(O)cc1)[C@@H](CC)c1ccc(O)cc1 [Hexestrol (Bibenzyl)],96.8% and 102%,96.9,94.6,101,99.7,103,100,91.9
Cc1ccc(NC(=O)c2ccc(CN3CCN(C)CC3)cc2)cc1Nc1nc(-c2cccnc2)cs1 [Masitinib (AB1010)],6.35% and 18.8%,12.1,72.5,59.7,70.3,67.8,52,52.1
Cc1cnc(-c2ccccc2C(C)C)nc1NCc1ccc(-n2ccnn2)cc1,76.7% and 83.9%,74.5,91.1,89.7,94,88.5,93.2,90.2
COc1ncnc(NS(=O)(=O)c2ccc(N)cc2)c1OC [Sulfadoxine (Sulphadoxine)],103% and 107%,98.1,104,105,95.4,100,98.5,96.3
O=C1[C@H](CC[C@H](O)c2ccc(F)cc2)[C@@H](c2ccc(O)cc2)N1c1ccc(F)cc1 [Ezetimibe (Zetia)],86.1% and 94.8%,102,80.6,91,82.7,90.1,80.8,88.2
CCCCCCCCCCCCCCCC(=O)OCC(O)C1OC(=O)C(O)=C1O [L-Ascorbyl 6-palmitate],103% and 102%,98.7,107,121,106,109,103,106
N#Cc1c(O)c2c(-c3ccc(-c4ccccc4O)cc3)csc2[nH]c1=O,102% and 100%,103,99.1,103,104,99,93.1,101
O=C(Cn1nnc(-c2ccncc2)c1-c1ccccc1)Nc1ccc(-c2ccccc2)cn1,58% and 48.3%,57.6,51.6,53.3,54.6,51.1,35.9,40.8
C[C@@H](Oc1ccc2[nH]nc(/C=C/c3cnn(CCO)c3)c2c1)c1c(Cl)cncc1Cl,36.1% and 35.5%,30.1,6.39,5.47,0.8,0.16,0.48,4.14
OC[C@@H](O)[C@@H](O)[C@@H](O)CO [Ribitol (Adonitol)],94.5% and 97%,96.2,89.7,93.4,97.9,94.3,90,97.9
Nc1c(CC(=O)O)cccc1C(=O)c1ccccc1 [Amfenac Sodium (monohydrate)],103% and 98.3%,93.7,94.7,101,91.5,95.9,88.5,99.8
O=C(Nc1cccnc1)c1cc(-c2ccnc(F)c2)ccc1OCc1ccccc1,97.4% and 102%,94.6,97.5,102,104,98.7,95.8,95.6
C=C1CCC2C(C)(COC(=O)CCC(=O)O)C(OC(=O)CCC(=O)O)CCC2(C)C1C=CC1=CCOC1=O (stereo not given) [Dehydroandrographolide Succinate],114% and 108%,111,101,101,109,107,106,105
CC1Cc2ccccc2N1NC(=O)c1ccc(Cl)c(S(N)(=O)=O)c1 (stereo not given) [Indapamide (Lozol)],108% and 105%,103,106,105,106,106,114,104
COc1cc(/C=C/C(=O)N2CCN(CC(=O)N3CCCC3)CC2)cc(OC)c1OC [Cinepazide maleate],102% and 105%,99.2,99.5,106,106,105,106,108
O=C1CCCC(=O)C1C(=O)c1ccc(C(F)(F)F)cc1[N+](=O)[O-] [Nitisinone],105%,108,103,109,104,108,110,111
CCCCCOc1ccc(-c2ccc(-c3ccc(C(=O)N[C@H]4C[C@@H](O)[C@@H](O)NC(=O)[C@@H]5[C@@H](O)[C@@H](C)CN5C(=O)[C@H]([C@@H](C)O)NC(=O)[C@H]([C@H](O)[C@@H](O)c5ccc(O)cc5)NC(=O)[C@@H]5C[C@@H](O)CN5C(=O)[C@H]([C@@H](C)O)NC4=O)cc3)cc2)cc1,77.8% and 78.3%,80.5,95.7,94.3,82.7,84.5,77.5,82.8
Cc1cc(=O)n(-c2ccccc2)n1C [Antipyrine],97.8% and 87.7%,82.7,86.2,95.4,88.1,87.4,84.8,93.4
Cc1ccc(NC(=S)NNc2c([N+](=O)[O-])cc(C(F)(F)F)cc2[N+](=O)[O-])cc1Cl,81% and 81.3%,90.4,87.3,86.2,89.3,84.6,101,94.4

Structure (SMILES),cell viability (K562; SRSF2 genotype: SRSF2 P95H/wt),cell viability (K562; SRSF2 genotype: SRSF2 wt/wt) [%],cell viability (MARIMO; SRSF2 genotype: SRSF2 P95H/wt) [%],cell viability (MARIMO; SRSF2 genotype: SRSF2 wt/wt) [%],cell viability (MOLM14; SRSF2 genotype: SRSF2 P95H/wt) [%],cell viability (MOLM14; SRSF2 genotype: SRSF2 wt/wt) [%],cell viability (OCI-AML2; SRSF2 genotype: P95H/wt) [%],cell viability (OCI-AML2; SRSF2 genotype: wt/wt) [%]
"Cn1ccnc1S [Methimazole (Tapazole, Northyx)]",101% and 94.7%,95.5,99.3,99.8,97.7,97.6,93.2,100
Cc1c(C(=O)N2CCOc3ccc(-c4ccc(N)nc4)cc3C2)ccc(S(C)(=O)=O)c1F,84.6% and 89.8%,84.4,81.4,76.9,71.2,63.6,70,67.8
O=c1[nH]cnc2c1ncn2[C@H]1C[C@H](O)[C@@H](CO)O1 [2'-Deoxyinosine],120% and 113%,116,104,107,105,118,103,111
Nc1cc(C(Cl)=C(Cl)Cl)c(S(N)(=O)=O)cc1S(N)(=O)=O [Clorsulon],92.3% and 94.2%,99.7,103,107,104,99.8,99.9,112
CCN(Cc1ccncc1)C(=O)C(CO)c1ccccc1 (stereo not given) [Tropicamide],102% and 103%,108,107,103,97.7,106,109,116
"CC1(C)CCCC2(C)C1CCC1(C)OCCC12 (single isomer, unassigned; (-)) [(-)-Ambroxide]",94.6% and 94.5%,99.7,97.9,101,95.9,96.4,98,103
Cc1nc(C#Cc2ccnc(Cl)c2)c(C)n1-c1ccc(OC(F)(F)F)cc1,75.6% and 89.6%,75.7,82.7,88.9,78.8,80.2,55.7,68.7
O=c1cc(-c2ccc(O)cc2)oc2c([C@@H]3O[C@H](CO)[C@@H](O)[C@H](O)[C@H]3O)c(O)cc(O)c12 [Vitexin],109% and 103%,101,108,107,101,105,103,107
Cc1cn([C@H]2O[C@@H](CO)[C@H](O)[C@H]2F)c(=O)[nH]c1=O [Clevudine (Levovir)],91.2% and 95.1%,99.5,91.2,92.2,101,97.9,99.6,88.1
C[C@H]1COc2c(N3CCN(C)CC3)c(F)cc3c(=O)c(C(=O)O)cn1c23 [Levofloxacin (Levaquin)],95.5% and 83.8%,87.5,90.4,101,95.2,88,87.3,88.3
CN(C)CC(c1ccc(O)cc1)C1(O)CCCCC1 (stereo not given) [Desvenlafaxine],96.7% and 97.5%,101,102,102,98.1,100,100,99.3
O=C(Nc1ccc(Cl)cc1)C1CCCN(C(=O)c2cccc(-c3ccco3)c2)C1 (stereo not given),67.5% and 80.2%,71.6,52.6,39.4,64.4,77.1,29,43
CCCCN1CCCC[C@H]1C(=O)Nc1c(C)cccc1C [Levobupivacaine HCl],82.7% and 79.1%,80.2,82.3,85.1,83.5,88.7,82.3,90.8
CC1=C(CSC(=S)N2CCCCC2)C(=O)c2ccccc2C1=O [PKM2 inhibitor(compound 3k)],3.74% and 0.42%,8.02,0.75,0.85,0.19,0.21,0.2,1.51
N=C(N)N [Guanidine (Aminoformamidine) HCl],94.2% and 97%,103,104,98.3,97,98.7,102,98.1
CC(=O)OC/C=C(/C)CCC=C(C)C [Neryl acetate],98.4% and 101%,100,96.8,102,112,99.6,100,103
Cc1cnc(C(=O)NCCc2ccc(S(=O)(=O)NC(=O)NC3CCCCC3)cc2)cn1 [Glipizide (Glucotrol)],93.8% and 94.9%,91.6,90.9,104,94.3,92.5,96.6,97.4
COc1c(O)cc2c(c1O)C(=O)c1c(cc(C)c(O)c1OC)C2=O [Aurantio-obtusin],87% and 81.9%,79.3,84.5,84.3,84.5,88.9,97.9,91.5
CN1CCN(c2ccc(Nc3ncc4cc(C#N)c(=O)n(C5CCCC5)c4n3)cc2)CC1,79.5% and 104%,87.8,60.4,58.4,17.9,16.4,21.4,29.1
CO[C@H]1C[C@@H]2CC[C@@H](C)[C@@](O)(O2)C(=O)C(=O)N2CCCC[C@H]2C(=O)O[C@H]([C@H](C)C[C@@H]2CC[C@@H](OP(C)(C)=O)[C@H](OC)C2)CC(=O)[C@H](C)/C=C(\C)[C@@H](O)[C@@H](OC)C(=O)[C@H](C)C[C@H](C)/C=C/C=C/C=C/1C [Deforolimus (MK-8669)],71.2% and 68.8%,70.8,75,75,54.2,60.8,67.5,64
